A selection: hits, their analogues and other compounds. The true share with any hit is near 5.4%.
HSF-1 act = increases HSF-1 driven luciferase reporter signal; 300,000 compounds, 1.7% hits; AID 504408; NIH3T3-HGL HSF-1 luciferase reporter, MG132, 8 h; 100% = twice DMSO control signal; activation, % at 9 µM;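 active means mean replicate activation of at least 50% with a set share of replicates each reaching 50%; inconclusive means only one of those two conditions met; inactive means mean below 50% and too few replicates reaching it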;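 further: 0% = median of the neutral control wells and 100% = twice that signal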
HSF1 inh = HSF1 inhibition. NIH3T3-HGL HSE-luciferase, MG132-induced, luminescence 8 h; active compounds read low. activity change, negative = inhibition, % at 7.5 µM (by protocol). 300,000 compounds, 0.77% hits. AID 2098;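 active means more than half of replicate wells show activity change below -50%, luminescence cut by over half; inconclusive means some wells, but at most half, below -50%; inactive means no replicate well below -50%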;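 further: luciferase reports HSF-1 transcriptional activity via heat shock element; 0% = median of DMSO wells and -100% = zero luminescence signal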
AHR act = human AHR activation; activation, % at 5 µM; P35869; AHR-responsive luciferase reporter cells, luminescence; AID 2796; 320,000 compounds, 2.5% hits; in the data active means activation above about 47%;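 further: 0% = vehicle wells and 100% = reference agonist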
Target sequence (P35869 whole entry, looked up): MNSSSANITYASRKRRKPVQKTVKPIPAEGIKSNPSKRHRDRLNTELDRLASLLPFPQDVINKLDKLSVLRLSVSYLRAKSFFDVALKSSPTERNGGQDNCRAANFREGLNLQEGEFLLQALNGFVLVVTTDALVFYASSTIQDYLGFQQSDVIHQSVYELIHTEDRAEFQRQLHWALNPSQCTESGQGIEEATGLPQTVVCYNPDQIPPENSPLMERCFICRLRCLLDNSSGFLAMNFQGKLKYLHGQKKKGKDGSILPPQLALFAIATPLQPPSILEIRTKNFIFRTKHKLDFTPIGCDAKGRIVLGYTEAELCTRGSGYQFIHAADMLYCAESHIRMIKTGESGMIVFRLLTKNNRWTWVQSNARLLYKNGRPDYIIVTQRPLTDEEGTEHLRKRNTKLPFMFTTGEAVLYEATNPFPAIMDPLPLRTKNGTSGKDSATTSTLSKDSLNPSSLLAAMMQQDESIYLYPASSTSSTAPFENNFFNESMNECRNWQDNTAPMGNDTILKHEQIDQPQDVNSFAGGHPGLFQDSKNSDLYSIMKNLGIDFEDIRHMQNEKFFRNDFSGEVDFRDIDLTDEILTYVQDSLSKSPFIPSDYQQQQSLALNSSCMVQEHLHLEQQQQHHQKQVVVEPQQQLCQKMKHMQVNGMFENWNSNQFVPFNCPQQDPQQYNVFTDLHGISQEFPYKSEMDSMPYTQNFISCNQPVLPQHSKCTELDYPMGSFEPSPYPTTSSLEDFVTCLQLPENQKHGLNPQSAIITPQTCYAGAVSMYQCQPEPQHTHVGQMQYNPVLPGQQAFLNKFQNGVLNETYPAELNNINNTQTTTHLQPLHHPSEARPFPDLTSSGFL
DAX1 inh = inhibitors of human orphan nuclear receptor DAX1 (NR0B1); 340,000 compounds, 0.99% hits; AID 504766; HEK293 Gal4-DAX1 luciferase reporter, luminescence; inhibition, % at 6.75 µM;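 active means inhibition above the mean over all tested compounds plus 3 SD, cut at about 4.2% in these data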;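 further: 0% = DAX1-transfected cells with DMSO and 100% = empty-vector control cells with DMSO; inhibition shows as a rise in luminescence from relieved DAX1 repression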
FXN GAA850 act = increases GAA850 frataxin promoter reporter activity; activation, % at 6 µM; HEK293 lucGAA850 FXN promoter luciferase reporter, 24 h; percent of 10 µM SAHA response; 360,000 compounds, 0.56% hits; AID 540364;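 active means activation above the average of all compounds screened plus 3 SD, cutoff fixed separately per campaign, cut at about 7.5% in these data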;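 further: 0% = DMSO wells and 100% = 10 µM SAHA wells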
GAA30 counter = GAA30 FXN promoter activation counter-screen; shares compounds with FXN GAA850 act; HEK293 lucGAA30 FXN promoter luciferase, 24 h; DMSO = 0%, 5 µM ipriflavone = 100%; activation, % at 6 µM; 1,900 compounds, 66% hits;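 active means mean activation above the mean of solvent-only control wells plus 3 SD, cut at about 22% in these data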;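 further: counterscreen of GAA850 promoter hits where activity marks nonselective or luminescence artifacts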
GAA850 confirm = GAA850 FXN promoter activation confirmation | shares compounds with FXN GAA850 act | HEK293 lucGAA850 FXN promoter luciferase reporter, 24 h; 100% = activation by SAHA | activation, % at 6 µM | 1,900 compounds, 86% hits;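 active means mean activation above a set limit taken from the primary screen, cut at about 8% in these data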;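 further: 0% = DMSO wells and 100% = 10 µM SAHA wells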
Active calls of the source: *; ? = inconclusive; · = no result shown.

SMILES | HSF-1 act | HSF1 inh | AHR act | DAX1 inh | FXN GAA850 act | GAA30 counter | GAA850 confirm
Clc1ccc(N=C2SCC3CCCCN23)cc1 (stereo unspecified) | 20 | 14 | 0 | 0 | 8.2* | 99* | 42*
CCc1ccc(C(=O)Cn2ncc(Cl)c(Cl)c2=O)cc1 | -80 | -80* | 2 | 1 | 8.5* | 15 | 15*
COc1ccc(-n2c(=O)[nH]cc(C(=O)Nc3ccc4c(c3)OCCO4)c2=O)cc1OC | -3 | -5 | 3 | 0 | -2 | · | ·
Cc1cccc(-c2nc(CN3CCCC(C(=O)NC4CCCC4)C3)c(C)o2)c1 (stereo unspecified) | 15 | 7 | 3 | 0 | 8.0* | 10 | 6
CCOC(=O)c1cc(-c2ccc(OC)cc2)n(CCC(=O)NCCN2CCC(C)CC2)c1C | 20 | 21 | -1 | 0 | 17* | 26* | 15*
COc1ccc(S(=O)(=O)N2CCCCC2)cc1NC(=O)Cc1cccc(C(F)(F)F)c1 | · | · | · | 1 | 2 | · | ·
CCc1nnc(NC(=O)c2ccc(-c3ccc([N+](=O)[O-])cc3Cl)o2)s1 | -7 | -1 | 3 | 0 | 1 | · | ·
CCN(CC)S(=O)(=O)c1cc(NC(=O)CCc2c(C)noc2C)ccc1C | · | · | 3 | 0 | -2 | · | ·
O=C(/C=C/c1ccc(O)c(O)c1)c1ccccc1O | 92* | 76 | -5 | 0 | 13* | 75* | 35*
N/C(=N/OC(=O)c1ccccc1Cl)c1ncc([N+](=O)[O-])s1 | 179* | 133 | 54* | 1 | 15* | 103* | 51*
COc1ccc2[nH]c3c(C)c4ccncc4c(C)c3c2c1 | ? | 51 | 32 | 0 | 12* | -25 | 64*
CCN(CC(=O)Nc1ccc(Br)cc1)CC(=O)Nc1cc(C)on1 | · | · | · | -1 | 2 | · | ·
CCn1c(CSc2nnc(-c3ccc4c(c3)OCO4)o2)nc2cc(S(=O)(=O)N(C)C)ccc21 | · | · | 0 | -2 | 0 | · | ·
O=C(COC(=O)c1cccc(S(=O)(=O)N2CCOCC2)c1)Nc1ccc2c(c1)OCO2 | -16 | -11 | 0 | 1 | -1 | · | ·
CCCCN1C(=O)C(O)(c2ccccc2)c2cc(Br)ccc21 (stereo unspecified) | 13 | 0 | 0 | 1 | 8.1* | 20 | 14*
C/C(=N/NC(=O)c1ccccc1)C(=O)O | 6 | 4 | 5 | 0 | 2 | · | ·
O=C1c2ccccc2-c2onc3ccc(Oc4ccccc4)c1c23 | 48 | 44 | 15 | -2 | 32* | 51* | 40*
CC1=NN(c2ccccc2)C(=O)/C1=C\C=C\c1ccccc1 | 98* | 68 | 5 | · | 8.6* | 19 | 14*
COc1ccccc1-c1csc(C(C)(NC(C)=O)c2ccccc2)n1 (stereo unspecified) | · | · | · | · | 4 | · | ·
COc1ccc(Br)cc1C1=CC(=O)C[C@H](c2ccc(F)cc2)C1 | · | · | · | -1 | -1 | · | ·
Cc1ccn2c(C(=O)N/N=C/c3ccc(Cl)cc3)c(C)nc2c1 | 15 | 27 | · | 1 | -1 | · | ·
COc1ccc(S(=O)(=O)N2CCOCC2)cc1NC(=O)CCc1cc(OC)c(OC)c(OC)c1 | · | · | 1 | 0 | -1 | · | ·
CCOC(=O)N1CCC(NC(=O)CS(=O)Cc2nc(-c3ccccc3C)oc2C)CC1 (stereo unspecified) | 12 | 2 | 1 | 0 | 1 | · | ·
Brc1ccccc1-c1nnc2sc(-c3ccc4c(c3)OCCO4)nn12 | -24 | -3 | 7 | 0 | -3 | · | ·
